Shown are actives, neighbours in structure and some others; about 2.4% of the full set was active somewhere.
Rango release inh – qHTS Assay for Inhibitors of RanGTP induced Rango (Ran-regulated importin-beta cargo) - Importin beta complex dissociation; hit rate 0.071% among 340,000; Snurportin-1 (Homo sapiens) + GTP-binding nuclear protein Ran (Homo sapiens) + Importin …; Potency, µM (doses to about 46.1 µM), for inactives: at the highest dose activity change, negative = inhibition; Biochemical FRET Rango-importin beta, RanGTP-induced dissociation; calls by dose curve; also: % of control where 0% means no effect; nearly all actives have a fitted effect of over 45% in size
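Recombinant Rango FRET biosensor (EYFP–snurportin 1 IBB–cerulean CFP10) at 0.1 uM premixed with 0.25 uM importin beta in PBS, 1 mM DTT, 0.02% Tween-20, 0.1% BSA. Compound added 5 min; RanGTP-RCC1 (0.6 uM Ran, 2 mM GTP, 0.2 uM RCC1) then triggers release, read at 45 min.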
PKM2 activator – qHTS Assay for Activators of Human Muscle isoform 2 Pyruvate Kinase; Pyruvate kinase PKM (Homo sapiens), P14618; Potency, µM (highest dose often 57.5 µM), for inactives: top-dose activation, most hits filed as activators; hit rate 0.34% among 260,000; AID 1631, 2009; purified PKM2, Kinase-Glo ATP luminescence, activation; response scale: 0% is enzyme alone, no compound; also: % is scaled to controls: 0 for no effect and ±100 for the full control effect; nearly all actives have a fitted effect of over 55% in size
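Purified hPK-M2 (>95% pure) converted ADP (0.1 mM final) to ATP with 0.5 mM PEP in 50 mM imidazole pH7.2, KCl, MgCl2, Tween 20, BSA; 1 h at room temperature. ATP detected by Kinase-Glo luminescence.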
Rango complex inh – qHTS Assay for Inhibitors of Rango (Ran-regulated importin-beta cargo) - Importin beta complex formation. Importin subunit beta-1 (Homo sapiens), Q14974. Rango CFP/YFP FRET sensor + importin beta, 45 min. Potency, µM (highest dose often 92.2 µM), for the others: top-dose inhibition of complex formation. hit rate 0.031% among 340,000; calls by dose curve;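 also: 0% = DMSO wells and 100% = buffer wells lacking importin beta; nearly all actives have a fitted effect of over 15% in size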
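FRET biosensor Rango (snurportin 1 IBB between N-terminal EYFP and C-terminal Cerulean), 50 nM in PBS/1 mM DTT/0.02% Tween-20/0.1% BSA, preincubated 5 min RT with compound; 0.125 microM importin beta added, 45 min RT, CFP/YFP FRET ratio read.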
ELG1 repair inh – qHTS screen for small molecules that inhibit ELG1-dependent DNA repair in human embryonic kidney (HEK293T) cells expressing luciferase-tagged ELG1; HEK293T ELG1-luciferase reporter, luminescence, 16 h; DNA damage induced by 5-fluorouridine; Potency, µM (top dose mostly 46.1 µM), for the others: at the highest dose activity change, negative = inhibition, actives largely listed as inhibitors; hit rate 2.3% among 330,000; AID 504467, 2011; also: % is scaled to controls: 0 for no effect and ±100 for the full control effect; nearly all actives have a fitted effect of over 55% in size
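Quantitative HTS, concentration-response format. 2,000 cells/well co-treated with 5-fluorouridine and compound, 16 hr in 5% CO2 at 37 °C; ONE-Glo luminescence read after 30 min.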
Tb PGK inh – qHTS Assay to Find Inhibitors of Phosphoglycerate Kinase | Phosphoglycerate kinase, glycosomal (Trypanosoma brucei brucei), P07378 | PGK/GAPDH coupled, Kinase-Glo luminescence, 60 min | Potency, µM (series often up to 57.5 µM), for inactives: at the top dose activity change, negative = inhibition, actives largely listed as inhibitors | hit rate 0.043% among 380,000 | AID 602233, 2012; also: % is scaled to controls: 0 for no effect and ±100 for the full control effect; nearly all actives have a fitted effect of over 60% in size
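Luminescent ATP detection (Kinase-Glo Plus) follows a 60-minute room-temperature incubation, with wells lacking PGK as controls. Buffer: 100 mM TEA (pH 7.6), 5 mM MgCl2, 0.01% Tween-20. Coupling enzyme GAPDH (100 nM final) supplies unstable 1,3-BPG in-well.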
Tb PFK inh-1 – qHTS Assay to Find Inhibitors of T. brucei phosphofructokinase. T. brucei PFK, ADP-Glo luminescence. AID 485367, 2010. hit rate 0.17% among 330,000. Potency, µM (series often up to 57.5 µM), for inactives: at the top dose activity, negative = inhibition, most hits filed as inhibitors;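 also: 0% = uninhibited 1x PFK enzyme wells and -100% = no-enzyme wells; nearly all actives have a fitted effect of over 60% in size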
Target sequence (O15648 whole entry, looked up): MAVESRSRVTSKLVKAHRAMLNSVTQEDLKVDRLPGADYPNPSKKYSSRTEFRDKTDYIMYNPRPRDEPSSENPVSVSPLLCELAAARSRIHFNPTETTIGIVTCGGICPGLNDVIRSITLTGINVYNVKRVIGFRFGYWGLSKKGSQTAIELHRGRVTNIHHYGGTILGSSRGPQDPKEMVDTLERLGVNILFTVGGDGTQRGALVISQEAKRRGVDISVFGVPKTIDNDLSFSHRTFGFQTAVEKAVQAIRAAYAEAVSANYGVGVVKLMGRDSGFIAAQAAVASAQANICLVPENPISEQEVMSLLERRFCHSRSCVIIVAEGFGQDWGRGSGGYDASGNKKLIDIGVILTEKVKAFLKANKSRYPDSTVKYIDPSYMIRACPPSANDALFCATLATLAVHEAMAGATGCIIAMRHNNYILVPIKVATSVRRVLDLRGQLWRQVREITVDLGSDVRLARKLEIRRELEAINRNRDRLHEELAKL
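Compounds were pin-transferred as a titration series up to 57 uM into substrate buffer (0.5 mM F6P, 0.1 mM ATP, pH 8.0), then 1.25 nM PFK was added and reactions ran 45 min before ADP-Glo detection.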
TbPFK ATP – Tb PFK orthogonal confirmatory assay using ATP depletion (Kinase-Glo Plus) as an alternative measure of Tb PFK activity: Hit Validation | shares compounds with Tb PFK inh-1 | Tb PFK enzyme, ATP depletion, Kinase-Glo Plus luminescence | Potency, µM (highest dose often 57.5 µM), for the others: at the top dose inhibition | hit rate 47% among 1,100; calls by dose curve; also: nearly all actives have a fitted effect of over 60% in size
Tb PFK inh-2 – Inhibitors of T. brucei phosphofructokinase: Hit Validation; shares compounds with Tb PFK inh-1; purified T. brucei PFK, ADP-Glo luminescence, 45 min; Potency, µM (series often up to 57.5 µM), without a hit: at the highest dose activity change, negative = inhibition, most hits filed as inhibitors; hit rate 41% among 1,100; AID 504637, 2011;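 also: plate controls were full PFK enzyme control for no effect and no enzyme control for full effect; nearly all actives have a fitted effect of over 60% in size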
Active calls of the source: *; i = inactive; ? = inconclusive; · = not tested or not shown. Unless noted, calls follow the shape of the dose curve; as a rule, active = well fitted curve in the direction sought with a large enough effect; inconclusive = small, poorly fitted or top-dose-only effect, or another doubt; inactive = no such curve, though single readings can be large; an effect the other way counts as inactive or inconclusive. Potency is read from the fitted curve at half-maximal effect.

SMILES	Rango release inh	PKM2 activator	Rango complex inh	ELG1 repair inh	Tb PGK inh	Tb PFK inh-1	TbPFK ATP	Tb PFK inh-2
CC(C)COP(=O)(OCC(C)C)C(Nc1ccccc1)c1ccccc1 (stereo not drawn)	10.7%	0.0%	4.1%	?	-5.4%	1.6%	·	·
CC(C)(C)CC(=O)Nc1cc(S(=O)(=O)N2CCOCC2)ccc1N1CCCC1	4.7%	13.5%	4.2%	-1.0%	-4.4%	?	-32.0%	?
CN(C)c1ccc(C=C2C=CC=C2)cc1	-24.2%	·	?	·	-4.9%	·	·	·
CCN1CC2([N+](=O)[O-])CC=C(Cl)C([N+](=O)[O-])(C1)C2 (stereo not drawn)	0.5%	0.0%	0.3%	2.0%	-8.0%	1.1%	·	·
CCOC(=O)c1ncn2c1CN(C)C(=O)c1cc(N=[N+]=[N-])ccc1-2	·	-11.1%	·	·	·	·	·	·
Cc1ccc(S(=O)(=O)CNC(=S)c2cccc(Cl)c2)cc1	12.9%	-24.4%	-2.4%	-9.4%	-7.7%	?	?	30.1µM*
Clc1ccc(COn2ccnc2)cc1Cl	-15.3%	0.1%	4.9%	28.9%	-9.5%	?	·	·
Cn1c(SCC(=O)O)nnc1-c1ccc(NC(=O)c2ccc(Cl)c(Cl)c2)cc1	-4.2%	-3.7%	-0.2%	0.0%	-8.3%	?	23.9µM*	?
O=C(NCCN1CCOCC1)c1ccc(CSc2nc3ccncc3n2Cc2ccc(F)cc2)cc1	9.1%	2.1%	-1.3%	-9.5%	i	?	?	?
O=C1Nc2ccccc2N(O)N1c1ccc(Cl)c(Cl)c1	-9.3%	-2.5%	-1.5%	3.6%	-7.7%	10.7µM*	?	-15.3%
COc1cccc(OCCNC(=O)c2cc([N+](=O)[O-])cc([N+](=O)[O-])c2)c1	-4.1%	·	-5.2%	?	-6.9%	-5.1%	·	·
Cc1cc(NS(=O)(=O)c2ccc(NC(=O)COc3ccc(Cl)cc3)cc2)no1	-3.6%	-0.9%	4.7%	0.4%	6.6%	5.36µM*	1.69µM*	3.79µM*
COc1ccc(OC(=O)Nc2ccccc2)cc1	11.9%	-25.0%	4.8%	?	-18.3%	-3.6%	·	·
N#Cc1ccc(OCC(=O)Nc2ccc(S(=O)(=O)N3CCOCC3)cc2)cc1	-9.4%	·	?	-1.6%	-0.6%	12µM*	12µM*	30.1µM*
O=C(NCCc1ccc(F)cc1)Nc1ccc([N+](=O)[O-])cc1	7.0%	-3.9%	2.7%	?	2.3%	?	?	?
OCC[n+]1c2ccccc2nc2ccc(N3CCOCC3)cc21	2.3%	-10.4%	0.8%	23.1µM*	-12.8%	?	1.2%	-1.9%
CN(C(=O)Nc1ccc(Cl)c(Cl)c1)c1ccccc1C(=O)O	-6.0%	3.3%	8.9%	-6.0%	7.6%	15.1µM*	?	?
CN(C(=O)CNC(=O)OCc1ccccc1)c1ccc(Br)cc1C(=O)c1ccccc1Cl	-4.2%	0.3%	-2.5%	-19.4%	5.1%	-0.3%	·	·
C=C1C2C[C@H](O)C(C)(C)[C@@]2(O)[C@H](O)C[C@]23C[C@@](C)(O)[C@H](CC[C@H]12)[C@H]3OC(C)=O (stereo partly drawn)	0.4%	-18.4%	-0.8%	-1.6%	-5.0%	-0.1%	·	·
COc1ccc(/C=C/C(=O)Nc2ccccc2C(=O)O)cc1	-0.7%	-23.9%	2.1%	?	3.0%	?	-30.9%	?
COP(=O)(OC)/C(C=O)=N/Nc1ccc([N+](=O)[O-])cc1	?	2.9%	-6.1%	-18.0%	-9.6%	-3.0%	·	·
N#Cc1cccc(NC(=O)c2sc3nc4c(cc3c2N)N2CCC4CC2)c1	·	·	·	·	-1.4%	·	·	·
COc1ccc(C)cc1NC1=NCCCS1	?	5.0%	-2.0%	3.9%	10.3%	-1.2%	·	·
CCc1nnc(NS(=O)(=O)c2ccc(NC(=O)COc3ccc(Cl)c(C)c3)cc2)s1	5.2%	6.0%	-1.0%	24.2%	6.7%	5.36µM*	2.39µM*	7.57µM*
COc1ccccc1N=Nc1ccc(N)c(C)c1	-0.7%	·	1.9%	?	-4.0%	1.3%	·	·
SMILES	Rango release inh	PKM2 activator	Rango complex inh	ELG1 repair inh	Tb PGK inh	Tb PFK inh-1	TbPFK ATP	Tb PFK inh-2
O=C(COc1ccccc1[N+](=O)[O-])N/N=C/c1ccc(O)c([N+](=O)[O-])c1	-8.6%	-0.5%	-4.3%	?	-0.5%	?	-28.4%	?
COc1ccccc1N1CCN(C(=O)C(C)CS(=O)(=O)c2ccc3c(c2)NC(=O)CS3)CC1 (stereo not drawn)	11.9%	·	-2.1%	?	?	23.9µM*	6.01µM*	?
O=C(O)c1ccc(N=Nc2c(O)[nH]c3cc(Cl)ccc23)cc1	?	-2.9%	?	?	0.2%	?	-25.4%	?
O=C(NNc1ccc([N+](=O)[O-])cc1)Nc1ccccc1	2.3%	-6.9%	-0.7%	-0.1%	-10.0%	?	19µM*	?
Cc1cc(NS(=O)(=O)c2ccc(NC(=S)NCc3ccccc3)cc2)no1	0.0%	-1.5%	2.8%	17.2%	-3.9%	19µM*	23.9µM*	?
Cc1cc(C)nc(/N=C(\N)c2c(O)[nH]c(=O)[nH]c2=O)n1	0.5%	-4.0%	0.4%	26.6%	-7.1%	?	?	-16.2%
N=c1ccn(Cc2ccc(Cl)c(Cl)c2)cc1	3.3%	-11.1%	-0.3%	4.61µM*	-7.0%	1.69µM*	2.39µM*	5.36µM*
Cc1nc(SCC(=O)c2ccc(F)cc2)n[nH]1	-8.8%	-35.9%	3.1%	0.0%	-0.2%	21.3µM*	?	?
